# According to PubChem BioAssay (NCI):
# About 83,000 compounds went through this panel and 20% of them were active in at least one assay; those are over-represented in the sample as a whole.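 48-hour exposure, single concentration, 96-well plates; percent growth endpoint where 0 means no net growth. Active: below 10.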 Unmarked numbers belong to inactive results. Active and inactive are the calls of the source.
# Legend:
# Test in all cases: NCI-60 one-dose screen, 48 h (100 = growth as untreated, 0 = no growth, -100 = all killed)
# Conditions in all cases: 10 µM unless noted
# [1] = tested on: SK-MEL-2 melanoma
# [2] = tested on: EKVX NSCLC
# [3] = tested on: SN12C renal
# [4] = tested on: UO-31 renal
# [5] = tested on: TK-10 renal
# [6] = tested on: ACHN renal
# [7] = tested on: CAKI-1 renal
# [8] = tested on: A498 renal
# [9] = tested on: CCRF-CEM leukemia
# [10] = tested on: MOLT-4 leukemia
Structure (SMILES),growth [1],growth [2],growth [3],growth [4],growth [5],growth [6],growth [7],growth [8],growth [9],growth [10]
Clc1ccc(CNc2c3ccccc3nc3ccccc23)cc1,72.4%,62.6%,39.1%,27%,49.7%,22.8%,41.4%,20.8%,30.2%,4.63% (active)
Fc1ccc(-c2nn(-c3ccccc3)cc2-c2nc3ccccc3o2)cc1,125%,84%,60.1%,60.6%,126%,53.9%,82.1%,45.4%,66.4%,73.7%
O=C(/C=C/c1cccs1)c1ccc(Cl)nc1,98%,102%,103%,93.5%,84.2%,106%,94%,85.6%,91.4%,99.6%
CC(C)CCNC(=O)Cn1cccc(NC(=O)OCc2ccccc2)c1=O,112%,101%,103%,76%,130%,103%,70.3%,117%,96.6%,106%
CO/N=C(/C)c1ccc(NC(=O)CSc2nnc(-c3ccncc3)n2-c2ccccc2)cc1,67.6%,64.3%,36.1%,9.43% (active),-15.3% (active),10.1%,26.8%,89.7%,91.6%,92.2%
Cc1ccc(CNc2ccc(Cl)cc2NCc2ccc(C)c(O)c2)cc1O,33.3%,80.2%,-27.8% (active),11.9%,52.3%,0.115% (active),37.4%,82.2%,9.13% (active),-10.5% (active)
N#CCSc1nnc2n(Cc3ccccc3)c(=O)c3c4c(sc3n12)CCCC4,96%,94.1%,96.8%,76.2%,103%,106%,86.2%,93.4%,86.5%,90.7%
C#COc1cccc(Nc2ncnc3ncc(NC(=O)CCl)cc23)c1,24.5% [6.25 µM],57.1% [6.25 µM],3.98% [6.25 µM] (active),-68.1% [6.25 µM] (active),-24.2% [6.25 µM] (active),7.63% [6.25 µM] (active),36.4% [6.25 µM],61.8% [6.25 µM],23.2% [6.25 µM],50.4% [6.25 µM]
Cc1ccc(/C=N/Nc2nc(Nc3ccccc3)nc(-n3nc(C)cc3C)n2)cc1,32.6%,27.3%,48.9%,20.1%,3.47% (active),35.5%,-21.1% (active),58.5%,41%,42.3%
CCC(=C(c1ccc(OCCN2CCCC2)cc1)c1ccc(OCCN2CCCC2)cc1)c1ccc(Cl)cc1,-28.2% (active),92.7%,-62.9% (active),-73.4% (active),-12.5% (active),-84.6% (active),-58.7% (active),46.8%,-38.7% (active),-27.2% (active)
N=C(N)c1ccc(-c2ccc(-c3cc(Cl)cc(Cl)c3)o2)o1,-43.5% (active),-88.2% (active),-67.6% (active),-68.1% (active),-76.3% (active),-88.7% (active),-74.7% (active),58.8%,-39.1% (active),-60.4% (active)
Cc1c(-n2nnc(-c3nc4ccccc4s3)c2N)c(=O)n(-c2ccccc2)n1C,107%,101%,108%,73.9%,109%,100%,87%,112%,107%,98.3%
COc1ccc(-c2nnc3n(C)c(=O)c4ccccc4n23)cc1N,22%,55.7%,34.6%,44.3%,45.3%,50.8%,29.2%,-8.12% (active),18.5%,33.4%
COC(=O)/C=C1/SC(=Nc2ccc(C)cc2)N(CCc2c[nH]c3ccc(O)cc23)C1=O,35.4%,49.6%,45.4%,46.8%,94.6%,57.4%,69.9%,67.1%,1.81% (active),-8.16% (active)
CC(=O)c1cc(O)c2ccccc2c1O,103%,78.9%,105%,67%,148%,85.1%,85.7%,133%,-10.5% (active),107%
